G9a inh = G9a (human) methyltransferase inhibition. Q96KQ7. G9a H3K9 monomethylation, AlphaScreen, 2 h. Potency, µM (titrated, usually from 102 µM), for inactives: at the highest dose activity, negative = inhibition, hits mostly inhibitors. actives 8.8% (n = 350,000). AID 504332; further: on the % scale 0 is the no-effect control and ±100 the full control effect; nearly all actives have a fitted effect of over 75% in size
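AlphaScreen read-out: biotin-H3K9 peptide (500 nM) methylation by 20 nM enzyme with 20 uM SAM, 2 h at room temperature after 15 min compound preincubation; anti-monomethyl H3K9 antibody plus donor/acceptor beads, 10 min dark.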
BAZ2B block = blocks human BAZ2B; Q9UIF8; AlphaScreen BAZ2B-H3K14Ac peptide displacement; Potency, µM (highest dose often 114 µM), without a hit: at the highest dose activity change, negative = inhibition, usual class: inhibitors; actives 4.4% (n = 360,000); AID 504333; further: on the % scale 0 is the no-effect control and ±100 the full control effect; nearly all actives have a fitted effect of over 60% in size
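Compounds, titrated to a top concentration of 110 uM, were incubated 30 min at room temperature with preformed BAZ2B/acetyl-K14 H3 peptide complex (50 nM each). Proximity signal was measured by AlphaScreen after 20 min with beads.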
JMJD2A Tudor inh = blocks the human JMJD2A Tudor domain; O75164; actives 4.4% (n = 390,000); Potency, µM (titrated, usually from 114 µM), without a hit: at the highest dose activity change, negative = inhibition, most hits filed as inhibitors; AlphaScreen JMJD2A-Tudor / H3K4me3 peptide binding; AID 504339; further: on the % scale 0 is the no-effect control and ±100 the full control effect; nearly all actives have a fitted effect of over 50% in size
GLS inhibitor = inhibitors of human glutaminase (GLS); AID 624170; Potency, µM (titrated, usually from 45.5 µM), for inactives: at the highest dose activity change, negative = inhibition, actives largely listed as inhibitors; GLS enzymatic activity, qHTS titration; actives 0.21% (n = 410,000); O94925; further: on the % scale 0 is the no-effect control and ±100 the full control effect
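Compounds were pin-transferred onto hKGA, after which L-glutamine (1 mM solution) and a detection mix of glutamate oxidase, HRP and Amplex Red were added. Initial and 30 min RT fluorescence reads were collected.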
HP1b chromo inh = blocks HP1-beta chromodomain binding to methylated histone tails; actives 0.56% (n = 390,000); P83916; AlphaScreen HP1-beta / biotin-H3K9me3 peptide binding; AID 540317; Potency, µM (doses to about 114 µM), inactives show at the top dose activity change, negative = inhibition, usual class: inhibitors; further: nearly all actives have a fitted effect of over 70% in size
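Compound inhibition of the preformed complex between 50 nM HP1-beta and 50 nM biotinylated H3K9me3 peptide was read by AlphaScreen. Buffer was PBS pH 7.4 with 0.01% Tween-20. Incubations ran 30 min at room temperature, with 10 ug/mL donor/acceptor beads.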
Starred values were filed as active, the others as inactive; ? = inconclusive; · = no result given; ! = a repeat was not active; [ ] = remark or other dose. An excerpt weighted towards active compounds, which were near 10% of everything screened. The call rests on the fitted dose curve; in most records, active means well fitted curve in the direction sought with a large enough effect; inconclusive means small, poorly fitted or top-dose-only effect, or another doubt; inactive means no such curve, though single readings can be large; an effect the other way counts as inactive or inconclusive. Potency means the concentration at half of the fitted maximal effect.

SMILES | G9a inh | BAZ2B block | JMJD2A Tudor inh | GLS inhibitor | HP1b chromo inh
C#CCOCCOCCOCCNc1nc(N2CCOCC2)nc(N2CCN(C(=O)[C@H]([C@@H](C)CC)n3cc(CCCCN)nn3)CC2)n1 | 50.1µM* | ? | ? | -8.5% | 16.3%
O=C(CSc1nnc(-c2ccc(O)cc2)o1)N1CCOCC1 | -5.1%[59 µM] | 16.5% | 1.7% | 8.91µM* | 52.1%
CC(=O)NC1C(=O)SC1(C)C (stereo not given) | 28.2µM* | -9.8% | · | · | ·
COCCN1C(=O)c2ccc(C(=O)Nc3cccnc3)cc2C1=O | 2.2%[12.7 µM] | -0.1% | -11.7% | 4.9% | 18.3%
O=C(/C=C/c1ccccc1Cl)NC1CCS(=O)(=O)C1 (stereo not given) | 6.0% | 0.0% | 5.01µM* | ? | -17.9%
CN(C)CCCNC(=O)c1ccc(/C=N/O)nc1 | -4.8% | 10.3% | 1.41µM* | 0.0% | -31.0%
C=CCNC(=O)CSc1nc2cc(C(=O)OCC)ccc2n1CC | 7.6% | -4.3% | -6.3% | -4.2% | 17.9%
CN(C)CC(=O)Nc1nc(-c2ccccc2)cs1 | -20.9% | -0.2% | -5.5%[11.4 µM] | 21.7% | -8.0%
CCOc1[nH]n(-c2ccccc2)c(=O)c1C=Nc1ccc(C)cc1 | -0.6% | ? | -4.0% | -0.6% | 30.3%
O=C1CC(SCc2nc3ccccc3[nH]2)C(=O)N1c1cccc(F)c1 (stereo not given) | ? | 3.0% | -12.1% | 7.8% | 27.2%
CCCOCC(O)CCc1n[nH]c(=S)n1-c1ccccc1 (stereo not given) | · | -4.1% | 50.1µM* | -14.4% | 25.0%
CC1(C2(O)CC(c3ccccc3)ON2)CCCCC1 (stereo not given) | 39.8µM* | 42.5% | · | · | ·
O=C(Nc1cccc(C(=O)N2CCCCC2)c1)c1ccccc1Br | 11.5% | -2.6% | -6.2% | 0.6% | 32.9%
COC(=O)C1=C(C)OC(N)=C(C#N)C1c1ccccc1 (stereo not given) | -4.9%[2.33 µM] | 0.8% | -8.4%[57.1 µM] | 4.8% | 62.3%
COc1ccc(C)cc1NC(=O)C(c1ccccc1)N1CCN(CC(=O)N2CCCC2)CC1 (stereo not given) | ? | 1.0% | -5.8% | -3.5% | 15.7%
Cn1c(=O)c2c(nc(NCCOc3ccc(C(C)(C)C)cc3)n2C)n(C)c1=O | -1.9% | -3.0% | -0.3% | 0.1% | 23.3%
Clc1ccc(/C=N/N2CCN(Cc3ccccc3Cl)CC2)cc1 | ? | 35.5µM* | 44.7µM* | 7.3% | -9.8%
C/C(=N\NS(=O)(=O)c1ccc(C)cc1)c1cc2ccccc2oc1=O | -25.2% | -0.9% | -6.2% | 0.1% | 36.5%
CC(C)Oc1ccc(CCc2n[nH]c(=S)n2-c2ccccc2)cc1 | 2.51µM* | -23.3% | -33.1% | -23.0% | -9.2%
CCOc1cc2[nH]c(=O)n(CC3CCC(C(=O)NCCC(C)C)CC3)c(=O)c2cc1OCC (stereo not given) | · | · | -13.3% | 7.3% | 21.6%
O=C(NS(=O)(=O)Nc1ccccc1)C1=C(N2CCCC2)COC1=O | · | · | 100µM* | 4.8% | 28.3%
Cc1cccnc1CN1CCN(Cc2nc(C(c3ccccc3)c3ccccc3)no2)CC1 | · | ? | ? | 2.4% | 12.1%
O=C(Nc1ccc2c(c1)CCC2)c1cc2ccccc2o1 | -2.4%[12.7 µM] | 18.1% | 30.8% | 2.7% | 64.1%
O=C(NC(=S)N1CCN(C2CCCCC2)CC1)c1ccccc1 | 50.1µM* | -23.8% | -16.9% | 0.8% | -11.2%
CC(=O)O[C@H]1[C@H](O)[C@H](Oc2c(O)c(C)c3c4c2[C@@H](C)CC[C@@H]4[C@@H](C)C[C@H]3C=C(C)C)O[C@@H](C)[C@H]1O | · | · | 31.6µM* | -3.4% | -21.3%
SMILES | G9a inh | BAZ2B block | JMJD2A Tudor inh | GLS inhibitor | HP1b chromo inh
S=c1[nH]c2ccccc2n1CCc1ccncc1 | · | · | ? | 1.9% | 44.5%
CC1CCc2nc3ccc(S(=O)(=O)N4CCC(C(=O)O)CC4)cc3c(C(=O)O)c2C1 (stereo not given) | 31.6µM* | ? | ? | -5.3% | 38.1%
COc1ccc(/C=C(/NC(=O)c2ccco2)C(=O)N2CCCC2=O)cc1 | -6.0% | -4.2% | -16.8% | 7.1% | 33.5%
O=[N+]([O-])c1cc([N+](=O)[O-])c2nonc2c1Nc1ccc(O)cc1 | 11.2µM* | ? | 50.1µM* | 38.0% | ?
C#CCN(C[C@@H]1[C@@H](OC(=O)Nc2cccs2)[C@@H](OC(=O)Nc2cccs2)Cn2c(=O)n(CCCCCC)c(=O)n21)S(=O)(=O)c1ccc(C)cc1 | · | · | · | 5.6% | ·
COc1ccc(CCNC(=O)c2ccc(OCC(=O)N3CCOCC3)c(OC)c2)cc1 | 8.91µM* | -4.1% | -15.8% | -1.2% | 17.5%
COc1ccc(NC2c3ncccc3C(=O)N2Cc2cccs2)cc1 (stereo not given) | 50.1µM* | 70.8µM* | ? | 3.2% | ?
COc1cc(/C=C\C(=O)NCc2ccc3c(c2)cc(C)n3C)cc(OC)c1OC | -17.2% | ? | ? | 2.1% | -20.5%
O=[N+]([O-])c1ccc(Cl)c(S(=O)(=O)Nc2ccc(-c3ccc(N4CCCC4)nn3)cc2)c1 | 50.1µM* | -8.2% | -34.2% | 60.2% | 0.1%
CC(C)(C)C1CCC(=NNS(=O)(=O)c2ccc(Br)cc2)CC1 (stereo not given) | 7.94µM* | 9.1% | -3.4% | 8.8% | 61.3%
NC(=O)NC(=O)CN1C(=O)NC(c2ccccc2)(c2ccccc2)C1=O | 6.5% | -22.8% | -6.3% | 3.4% | 17.6%
Cc1cccc(C)c1NC(=O)CN(C)S(=O)(=O)c1ccc2[nH]c3c(c2c1)CCCC3 | 14.1µM* | 39.8µM* | ? | 6.2% | -8.0%
Cc1cc2ccccn2c1C(=O)c1ccc(Cl)c([N+](=O)[O-])c1 | -31.4% | 11.2µM* | ? | 9.4% | ?
Cc1ccc(Cl)cc1N1CCN(C(=O)c2ccc3c(c2)CCN3S(C)(=O)=O)CC1 | -12.6% | -24.7% | · | · | ·
COc1cc(OC)c2c(-c3ccccc3)cc(=O)oc2c1C(CCN1CCCCC1)c1ccc(N(C)C)cc1 (stereo not given) | ? | 15.8µM* | 11.2µM* | 13.4% | ?
c1ccc2cc(C3CCCCC3)ncc2c1 | · | · | 47.6% | -0.6% | 117.6%
CC(C)CCOP(=O)(c1ccc(N(C)C)cc1)C(O)c1ccc(C(C)C)cc1 (stereo not given) | -5.7%[2.33 µM] | -25.2% | -20.1% | 2.4% | 17.8%
CCOCCc1c(O)nc(SC)[nH]c1=O | -39.4%[2.33 µM] | 1.6% | -7.0% | 7.9% | 52.4%
COC(=O)c1c(NC(=O)C2CC2)sc2c1CCN(C(C)=O)C2 | 44.7µM* | -0.2% | -10.6% | -1.0% | 39.3%
CCOc1ccc2[nH]c(=O)c(CN(Cc3ccccc3OC)C(=O)c3ccccc3)cc2c1 | 9.6%[59 µM] | 10.4% | -8.3% | 3.5% | 15.5%
CC(C)(C)NC(=O)CSc1nnnn1C(C)(C)C | -7.7%[12.7 µM] | -3.2% | -22.5% | -2.8% | 9.0%
COc1ccccc1S(=O)(=O)N(C)C[C@@H]1Oc2cc(C#CCC(C)C)ccc2S(=O)(=O)N([C@H](C)CO)C[C@@H]1C | · | · | · | -0.6% | ·
O=C(N/N=C/C=C/c1ccccc1)c1ccncc1 | 42.2%[59 µM] | 3.6% | ? | -11.7% | 12.7%

From PubChem BioAssay
